Reference: PubChem BioAssay AID504447 (The Scripps Research Institute Molecular Screening Center, 2011)
Entries with a potency or affinity are not part of this list. The source made the active and inactive calls. No rule for the calls is given here.

biological target: Peroxisome proliferator-activated receptor gamma (Homo sapiens) (UniProt P37231); test: PPARg partial agonists, dose response, cell-based, luminescence, assay provider (AID 504447); settings: cell-based PPARg reporter, luciferase luminescence, partial agonism; series mostly up to 5 µM; fold change activation: at the top concentration
Sequence (P37231 whole entry, looked up): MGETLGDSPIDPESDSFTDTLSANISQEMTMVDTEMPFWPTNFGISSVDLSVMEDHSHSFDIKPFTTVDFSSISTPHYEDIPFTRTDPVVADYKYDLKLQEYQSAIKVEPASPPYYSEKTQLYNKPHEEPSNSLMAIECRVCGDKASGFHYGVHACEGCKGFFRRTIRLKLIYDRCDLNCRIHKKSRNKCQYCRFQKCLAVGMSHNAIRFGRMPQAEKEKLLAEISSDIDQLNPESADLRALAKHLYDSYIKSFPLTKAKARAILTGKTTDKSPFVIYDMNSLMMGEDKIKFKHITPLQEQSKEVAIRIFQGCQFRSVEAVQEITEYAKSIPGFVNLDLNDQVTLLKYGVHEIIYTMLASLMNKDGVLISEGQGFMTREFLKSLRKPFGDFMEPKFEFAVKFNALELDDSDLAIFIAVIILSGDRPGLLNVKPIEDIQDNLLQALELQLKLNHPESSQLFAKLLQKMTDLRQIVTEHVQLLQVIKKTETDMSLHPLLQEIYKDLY

Fold change activation, inactive:
O=C(O)CCN1C(=O)/C(=C/c2ccc(C(F)(F)F)cc2C(F)(F)F)SC1=S 0.98 fold
CC(C)OC(=O)CCN1C(=O)/C(=C/c2ccccc2)SC1=S 0.94 fold
CCOc1cc(N2CCOCC2)c(OCC)cc1NC(=O)c1ccc2ccccc2n1 1.26 fold
CCOc1cccc(/C(O)=C2/C(=O)C(=O)N(CCN3CCOCC3)C2c2ccncc2)c1 (stereo unspecified) 1.06 fold
O=c1c2cn(Cc3ccc(F)cc3)c3ccccc3c-2nn1Cc1ccc(F)cc1 1.04 fold
O=C1C(=O)N(CCCn2ccnc2)C(c2ccc(Cl)cc2)/C1=C(\O)c1ccc2c(c1)OCCO2 (stereo unspecified) 1.01 fold
Cc1cc(C)c2nc(N3C(=O)C(O)=C(C(=O)c4ccco4)C3c3ccc(O)cc3)sc2c1 (stereo unspecified) 1.08 fold
O=C(CSc1nnc(Cc2cc(=O)[nH]c(=O)[nH]2)n1-c1ccc(Cl)cc1)N1CCc2ccccc21 1.03 fold
O=C(O)CCN1C(=O)/C(=C/c2ccccc2)SC1=S 0.99 fold
O=C(CNC(=O)c1nc[nH]c1C(=O)N1CCc2ccccc2C1)OCc1ccccc1 1.01 fold
Cc1ccc2cc(CN(Cc3ccccc3)Cc3nnnn3C3CCCC3)c(=O)[nH]c2c1 0.99 fold
COc1ccccc1NC(=O)C(=O)c1cn(CC(=O)N2CCOCC2)c2ccccc12 1.03 fold
Cc1ccc2nc(N3C(=O)C(O)=C(C(=O)c4ccco4)C3c3cccc(O)c3)sc2c1 (stereo unspecified) 1.17 fold
O=C(NC(Cc1ccccc1)C(=O)N1CCN(c2ccccc2O)CC1)c1ccccc1 (stereo unspecified) 0.99 fold
CCOc1cccc(/C(O)=C2/C(=O)C(=O)N(Cc3ccco3)C2c2ccncc2)c1 (stereo unspecified) 0.91 fold
CCOc1ccc(CN2CCN(Cc3cccc4nonc34)CC2CCO)cc1 (stereo unspecified) 1.03 fold
